TGFb SMAD3 inh = blocks TGF-b signaling | HepG2 CAGA-GFP TGF-b/SMAD3 reporter, GFP fluorescence, 18 h; TGF-beta stimulated, 500 pg/mL final | Potency, µM (doses to about 46.1 µM), actives largely listed as inhibitors | 410,000 compounds, 1.2% hits | AID 588855; note: nearly all actives have a fitted effect of over 65% in size
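Read-out: total well GFP (ex488/em500-530) summed from mean per-cell fluorescence. Cells: HEPG2 CAGA-GFP, 1% FBS DMEM, 18 h at 37 degrees C with 500 pg/mL final TGF-beta. Unstimulated wells served as the full-inhibition control; stimulated DMSO wells = 0%.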
ATXN viability = cell viability loss in ATXN counter-screen; Potency, µM (series often up to 56.7 µM), hits mostly cytotoxic; S2 cells (HEK-293 line with an ATXN2-luciferase reporter) viability, CellTiter-Fluor protease fluorescence, 24 h; 400,000 compounds, 0.49% hits; note: nearly all actives have a fitted effect of over 40% in size
KB-V1 cytotox = kills drug-selected multidrug resistant KB-V1 cells; KB-V1 MDR cells viability, CellTiter-Glo, 72 h; Potency, µM (titrated, usually from 46.1 µM), hits mostly cytotoxic; 400,000 compounds, 3.4% hits; note: nearly all actives have a fitted effect of over 60% in size
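qHTS viability screen in drug-selected KB-V1 MDR cells: 72 h compound treatment at 37 degrees C, ATP luminescence end point.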
KB-3-1 cytotox = kills parental KB-3-1 adenocarcinoma cells | KB-3-1 viability, CellTiter-Glo ATP luminescence, 72 h | Potency, µM (highest dose often 46.1 µM), hits mostly cytotoxic | 400,000 compounds, 1.4% hits; note: nearly all actives have a fitted effect of over 60% in size
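Cytotoxicity in the drug-sensitive parental line KB-3-1 was scored as loss of CellTiter-Glo luminescence following 72 h incubation with compound. Values come from curve fitting of normalized concentration-response data.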
ATXN2 expr inh = ATXN2 expression inhibition; 360,000 compounds, 0.72% hits; Potency, µM (series often up to 57 µM), usual class: inhibitors; HEK-293 ATXN2-luciferase reporter, luminescence, 24 h; note: nearly all actives have a fitted effect of over 55% in size
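ATXN2-luciferase reporter cells (luciferase flanked by upstream and downstream ATXN2 gene portions) were treated 24 h at 37 °C with compounds at up to 57 uM. SteadyGlo luminescence gave expression; GF-AFC fluorescence gave viability.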
HepG2 tox = counter-screen for TGF-b inhibitors: cytotoxicity in HepG2 cells. Potency, µM (top dose mostly 46.1 µM), actives largely listed as cytotoxic. 410,000 compounds, 0.76% hits. HepG2 CAGA-GFP viability, ATP luminescence, 18 h
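CellTiter-Glo luminescence gave cytotoxicity after 18 hours at 37 degrees C. The cells were HepG2 CAGA-GFP in 1% FBS DMEM, stimulated with 500 pg/mL TGF-beta after compound addition. %Activity was normalised to no-cell wells (complete cell-killing) and DMSO (no toxicity), and curves were fitted and classified.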
Each line names hits and unclear results; the compound was inactive in the other large screens; ! = not active in a repeat. Rows were chosen to be rich in hits. Some 5.9% of all compounds tested hit in one or more screens of this group. Calls come from the whole dose curve; as a rule, active = well fitted curve in the direction sought with a large enough effect; inconclusive = small, poorly fitted or top-dose-only effect, or another doubt; inactive = no such curve, though single readings can be large; an effect the other way counts as inactive or inconclusive.

O=C1NC[C@@H](CCCCN2C[C@H](Cc3ccc(O)cc3)N(CCc3ccc(O)cc3)C(=O)C2=O)N(Cc2ccccc2)C1=O	none (no result: TGFb SMAD3 inh, HepG2 tox)
CCCCCCSc1cc(-c2nc3ccc(C)cn3c2NCc2ccccc2)ccc1OC	TGFb SMAD3 inh inconclusive, ATXN viability 20µM, KB-V1 cytotox 13µM!, KB-3-1 cytotox inconclusive
C=CCn1c(=O)/c(=C/c2ccc(O)cc2)s/c1=C(/C#N)c1nnc2n1CCCCC2	none
CCOC(=O)C1CCCN(C(=O)c2c(C)nn(-c3ccc(F)cc3)c2-n2cccc2)C1 (stereo not given)	KB-V1 cytotox inconclusive
O=C(CN1C(=O)C2C3C=CC(C4CC34)C2C1=O)Oc1ccccc1 (stereo not given)	KB-V1 cytotox inconclusive
Cc1cccc(S(=O)(=O)Nc2ccc(-c3cn4ccccc4n3)cc2)c1	KB-V1 cytotox 23µM
CCCCNC(=O)C(NC(=O)c1cnc(C)cn1)C(=O)c1ccccc1 (stereo not given)	KB-V1 cytotox inconclusive (no result: TGFb SMAD3 inh, ATXN viability, ATXN2 expr inh, HepG2 tox)
O=C(c1ccc2c(=O)n(-c3ccccc3)c(=S)[nH]c2c1)N1CCCCC1	TGFb SMAD3 inh inconclusive, KB-V1 cytotox inconclusive, KB-3-1 cytotox 7.31µM
C=CCn1c(=O)/c(=C/c2ccc(Cl)cc2)s/c1=C(/C#N)c1nnc2n1CCCCC2	ATXN viability 18µM, ATXN2 expr inh 22µM
CCc1ccccc1NC(=O)CC(c1ccc(OC)cc1)n1cccc1 (stereo not given)	KB-V1 cytotox 7.3µM
Cc1cccc(N(C)C(=O)c2cc3cc4ccc(C)cc4nc3o2)c1	KB-V1 cytotox 12µM, KB-3-1 cytotox inconclusive
COc1cccc(-c2cnc3c(NC=O)cc(-c4ccncc4)cn23)c1	KB-V1 cytotox inconclusive
CCCCn1nnc(NC(=O)C(c2ccccc2)c2ccccc2)n1	none
COc1cc(C)c(C(=O)CC(=O)c2c(C)cc(OC)cc2C)c(C)c1	ATXN2 expr inh 25µM
Cc1nn(-c2ccc(F)cc2)c2sc(C(=O)N3CCCCCC3)cc12	none
CCNc1cc2c(cc1O)CCC1C2CCC2(C)C(O)CCC12 (stereo not given)	TGFb SMAD3 inh inconclusive, KB-V1 cytotox inconclusive, KB-3-1 cytotox inconclusive
CCOC(=O)c1sc2nc(-c3ccccc3)ccc2c1N	none
CC(=O)c1ccc2c(c1)CC1(C2)Cc2cc3c(cc2C1)C(=O)CC3 (stereo not given)	TGFb SMAD3 inh inconclusive, ATXN viability inconclusive, KB-V1 cytotox 2.59µM, KB-3-1 cytotox 3.66µM
O=C(C1CC1)N1CCc2cc(Br)cc(S(=O)(=O)N3CCCCCC3)c21	ATXN viability inconclusive, KB-V1 cytotox 9.2µM, KB-3-1 cytotox inconclusive
Cc1ccccc1OCc1nc2ccccc2c(=O)n1/N=C/c1cn[nH]c1-c1ccc(Br)cc1	KB-V1 cytotox 7.3µM, KB-3-1 cytotox inconclusive
Cn1c(=S)c2[nH]c(SCCC(C)(C)C)nc2n(C)c1=O	TGFb SMAD3 inh inconclusive, KB-V1 cytotox inconclusive, KB-3-1 cytotox inconclusive
Cc1ccc(CSc2ccc3nnc(-c4cccnc4)n3n2)cc1	KB-V1 cytotox inconclusive
CC(O)(c1cccc(F)c1)c1nc(-c2cc(F)cc(F)c2)cs1 (stereo not given)	TGFb SMAD3 inh 11µM, ATXN viability inconclusive
COc1ccc2c(c1)C(C)=CC(C)(C)N2S(=O)(=O)c1ccc(C)cc1	TGFb SMAD3 inh inconclusive, ATXN viability inconclusive, KB-V1 cytotox 2.6µM, KB-3-1 cytotox 2.1µM, ATXN2 expr inh inconclusive
COC(=O)c1ccc(Oc2cc(C)nc(-n3nc(C)cc3C)n2)cc1	TGFb SMAD3 inh inconclusive, KB-V1 cytotox 1.8µM, KB-3-1 cytotox 1.3µM
COc1ccc(CC(N)c2csc(Nc3cccc(OC)n3)n2)cc1 (stereo not given)	TGFb SMAD3 inh inconclusive, ATXN viability inconclusive, KB-V1 cytotox inconclusive, HepG2 tox 13µM
COc1ccc(Cl)cc1NC(=O)Cn1nc(Cc2ccncc2)c2ccccc2c1=O	TGFb SMAD3 inh inconclusive (no result: ATXN viability, KB-V1 cytotox, KB-3-1 cytotox, ATXN2 expr inh)

Bioassay records: PubChem, National Center for Advancing Translational Sciences (NCATS)
